Records with an inconclusive call do not appear. Calls of active or inactive are those of the source. The call rests on the fitted dose curve; in most records, active means well fitted cell-killing curve with a large enough effect; inconclusive means small, poorly fitted or top-dose-only effect; inactive means no such curve, though single readings can be large or run the other way.
Experiment: qHTS of pediatric cancer cell lines to identify multiple opportunities for drug repurposing: Primary screen for Rh41 cells (AID 1347108);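 further: luminescence drop marks cytotoxic hits; nearly all actives have a fitted effect of over 70% in size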
Conditions: Rh41 rhabdomyosarcoma viability, CellTiter-Glo luminescence, 48 h; series mostly up to 46 µM; activity change, negative = cytotoxic: at the top concentration
Source text: Drug repurposing or repositioning has been offered as a strategy for drug development in oncology programs. This approach has special potential for childhood cancers and other rare or orphan diseases, where the expected return on new drug development has been a disincentive to pharmaceuticals. […] In this project we exploit the poly-pharmacology of drugs to discover new indications via phenotypic screening of a panel of 19 well-characterized cell lines derived from solid tumors seen in children and adolescents. The goal is to identify approved drugs with previously unrecognized anticancer properties that has the potential to reveal new mechanisms and biological processes involved in carcinogenesis or drug resistance. We employed a titration-based paradigm (quantitative high-throughput screening or qHTS), where all compounds were tested at multiple concentrations for their effect on cell viability. Concentration-response curves (CRCs) were derived directly from the primary screen, and both potency and efficacy values were used to identify compounds with robust bioactivity profiles. We screened the NIH Chemical Genomics Center (NCGC) Pharmaceutical Collection (NPC) and Mechanism Interrogation Plate (MIPE) small molecule collections of approved and investigational compounds against these cell lines; and measured metabolically active cells after 48 hours of compound treatment as a proxy for cell viability. […] Assay Submitter: Nathalia J. Martinez, National Center for Advancing Translational Sciences, National Institutes of Health, Rockville, MD, USA; email: natalia.martinez@nih.gov Shen, M et al. Quantitative high-throughput phenotypic screening of pediatric cancer cell lines identifies multiple opportunities for drug repurposing. Oncotarget 2017 Dec 19;9(4):4758-4772. PMID 29435139.
The cells were obtained from University of North Carolina (UNC), Pediatric Preclinical Testing Program (PPT), and Coriell Institute (CI). qHTS cell viability assay: Cells were assayed in growth media at a density of 500-1,000 cells/well. Five microliters of cells were dispensed into 1,536-well, white, solid-bottom, TC-treated plates (Greiner Bio One) using a multidrop dispenser and incubated at 37 degrees C, 5% CO2, under a humidified atmosphere for 5 hours. Twenty-three nanoliters of compounds and controls (neutral control DMSO or positive control bortezomib at final concentration of 2.3 µM) were subsequently transferred by Kalypsys pintool. For primary screens, the MIPE collection was tested at 11-point dilutions (final concentrations range from 0.78 nM to 46 µM) and the NPC collection at 8-point dilutions (final concentrations range from 0.59 nM to 46 µM). Compounds tested in follow-up screens were assayed at 11-point dilutions. Cells were incubated for 48 hours, followed by addition of 3 µL of CellTiter-Glo (Promega). After a 15 min incubation at room temperature, samples were analyzed for luminescence intensity using a ViewLux High-throughput CCD imager equipped with clear filters.

SMILES | activity change, negative = cytotoxic
CN(C)CCCO[C@@H]1[C@H]2OC(C)(C)O[C@H]2O[C@@H]1C(O)CO (stereo not given in full) | 33.1% (inactive)
CC1=C(CC(=O)O)c2cc(F)ccc2/C1=C\c1ccc(S(C)=O)cc1 (stereo not given) | 8.83% (inactive)
C[C@@H]1CN(c2c(F)c(F)c3c(=O)c(C(=O)O)cn(C4CC4)c3c2F)C[C@H](C)N1 | 21.8% [at 16.1 µM] (inactive)
CC12CCC(CC1)C(C)(C)O2 | 20.6% (inactive)
OCC(O)CN1CCN(c2ccccc2)CC1 (stereo not given) | 5.36% (inactive)
Cc1ncc([N+](=O)[O-])n1CC(O)CCl (stereo not given) | 11.2% (inactive)
Cc1ncc(COP(=O)(O)O)c(C=O)c1O | 21.5% (inactive)
CC(C)(C)C(=O)C(Oc1ccc(Cl)cc1)n1ccnc1 (stereo not given) | -0.102% (inactive)
Cc1cc(C(C#N)c2ccc(Cl)cc2)c(Cl)cc1NC(=O)c1cc(I)cc(I)c1O (stereo not given) | -5.77% (inactive)
CC(=O)c1ccc2c(c1)N(CCCN(C)C)c1ccccc1S2 | -2.76% (inactive)
N[C@H](C(=O)O)c1ccc(O)cc1 | 22.5% [at 16.1 µM] (inactive)
CC(C(O)c1ccc(O)cc1)N1CCC(Cc2ccccc2)CC1 (stereo not given) | 15.1% (inactive)
CN1CCC[C@@H]1Cc1c[nH]c2ccc(CCS(=O)(=O)c3ccccc3)cc12 | 27.6% (inactive)
CS(=O)(=O)c1ccc([C@@H](O)[C@@H](CF)NC(=O)C(Cl)Cl)cc1 | 7.32% (inactive)
CN(N=O)C(=O)N[C@@H]1[C@@H](O)[C@H](O)[C@@H](CO)O[C@@H]1O | 16.7% (inactive)
C[C@H]1O[C@@H](n2cc(F)c(=O)[nH]c2=O)[C@H](O)[C@@H]1O | 7.23% (inactive)
Nc1ccc(S(=O)(=O)Nc2ccccc2)cc1 | 23% (inactive)
C[C@]12C[C@H](O)[C@H]3[C@@H](CCC4=CC(=O)CC[C@@]43C)[C@@H]1CC[C@@H]2C(=O)CO | 32.9% (inactive)
CC(C)(C)C(=O)NCCCC(=O)O | 21.6% (inactive)
CCC(=O)Nc1ccc(O)cc1 | 7.26% (inactive)

SMILES | activity change, negative = cytotoxic
CCCCCCCCCCCCCCCCCCOCC(O)CO (stereo not given) | 31.6% (inactive)
C[C@]12CC[C@@H]3c4ccc(O)cc4CC[C@H]3[C@@H]1CCC2=O | 2.98% (inactive)
CCCCCCCCCCCCCCCC(=O)NCCO | 20.7% (inactive)
CN1CCOC(c2ccccc2)c2ccccc2C1 (stereo not given) | 22.9% (inactive)
CCCCOc1cc(C(=O)OCCN(CC)CC)ccc1N | 12.4% (inactive)
CCCCc1ncc(/C=C(\Cc2cccs2)C(=O)O)n1Cc1ccc(C(=O)O)cc1 | 22.5% (inactive)
O=c1cc[nH]c(=O)[nH]1 | 39% (inactive)
CC(=O)NC(Cc1ccccc1)C(=O)O (stereo not given) | 1.86% (inactive)
CC(CN(C)C)CN1c2ccccc2CCc2ccccc21 (stereo not given) | 13.2% (inactive)
CN(C)CCN(Cc1ccccc1)c1ccccn1 | 7.41% (inactive)
O=C(O)Cc1sc(-c2ccccc2)nc1-c1ccc(Cl)cc1 | 32.2% (inactive)
N[C@@H](CSCCCO)C(=O)O | 22.6% [at 16.1 µM] (inactive)
O=C(Oc1ccccc1C(=O)O)c1ccccc1O | 27.1% (inactive)
O=C(O)c1ccccn1 | 11.9% (inactive)
NC(=O)c1ncn([C@@H]2O[C@H](CO)[C@@H](O)[C@H]2O)c1N | 40.8% (inactive)
CCCn1cnc2c1c(=O)n(CCCCC(C)=O)c(=O)n2C | 10.1% (inactive)
CCC(=O)c1ccc(O)cc1 | 8.54% (inactive)
O=C(O)[C@H](O)c1ccccc1 | 22.7% (inactive)
O=C1N=C(O)CN1/N=C/c1ccc(-c2ccc([N+](=O)[O-])cc2)o1 | 29% (inactive)
CC(=O)Oc1c(C)c(C)c2c(c1C)CC[C@@](C)(CCC[C@H](C)CCC[C@H](C)CCCC(C)C)O2 | 14.1% (inactive)

Reference: PubChem BioAssay (NCATS)
